Values joined by “and” are separate entries in the source; they are usually repeats but may differ in a detail not shown here. Identical values can stand only once. Records with an inconclusive call do not appear. A call without a number means that no potency is given here. A structure can be active in one record and inactive in another. Active and inactive are the calls of the source. Unless noted, the call rests on the fitted dose curve; in most records, active means well fitted inhibition curve with a large enough effect in the repeat runs; inconclusive means weak or mixed curves; inactive means no such curve, though single readings can be large or run the other way.
Biological target: Acetylcholinesterase (Homo sapiens) (UniProt P22303)
Sequence (P22303 whole entry, looked up): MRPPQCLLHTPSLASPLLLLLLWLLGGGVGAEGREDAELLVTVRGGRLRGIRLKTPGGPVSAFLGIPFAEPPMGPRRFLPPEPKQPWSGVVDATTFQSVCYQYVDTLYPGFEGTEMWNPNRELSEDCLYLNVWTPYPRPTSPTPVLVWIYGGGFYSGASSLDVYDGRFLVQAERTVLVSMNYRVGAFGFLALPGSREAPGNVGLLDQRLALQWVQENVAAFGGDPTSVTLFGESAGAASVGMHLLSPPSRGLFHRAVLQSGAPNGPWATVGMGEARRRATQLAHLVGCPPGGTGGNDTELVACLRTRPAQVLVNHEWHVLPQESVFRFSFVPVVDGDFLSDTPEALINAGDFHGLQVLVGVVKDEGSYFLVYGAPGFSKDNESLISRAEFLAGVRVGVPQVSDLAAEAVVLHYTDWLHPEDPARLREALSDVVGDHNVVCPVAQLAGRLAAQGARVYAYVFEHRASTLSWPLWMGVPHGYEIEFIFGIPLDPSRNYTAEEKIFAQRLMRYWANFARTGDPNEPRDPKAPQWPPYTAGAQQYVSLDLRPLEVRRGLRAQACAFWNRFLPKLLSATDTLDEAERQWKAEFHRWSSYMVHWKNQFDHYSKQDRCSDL
Test: Acetylcholinesterase (AChE) small molecule antagonists: enzyme-based qHTS assay with human liver microsomes (AID 1347399; calls by dose curve; further: nearly all actives have a fitted effect of over 60% in size)
Settings: Potency: qHTS inhibition; series mostly up to 115 µM
Procedure, shortened: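 Recombinant human AChE (50 mU/mL in the enzyme mix) and human liver microsomes (0.25 mg/mL final) were preincubated with compound and NADPH (0.25 mg/mL final) for 30 min at 37 C. Acetylthiocholine/DTNB was then added; thiocholine was read colorimetrically after 10 min at room temperature.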
Potency means the concentration at half of the fitted maximal effect.

| Structure (SMILES) | Potency |
| --- | --- |
| CC(C)CCCCCCOC(=O)c1ccccc1C(=O)OCCCCCCC(C)C | inactive |
| O=C(O)C1C(C(=O)O)C2(Cl)C(Cl)=C(Cl)C1(Cl)C2(Cl)Cl (stereo unspecified) | inactive |
| Nc1cccc(Cl)c1 | inactive |
| COP(=S)(OC)SCN1C(=O)c2ccccc2C1=O | inactive |
| Clc1cnc(Oc2ccc(Oc3ncc(Cl)cc3Cl)cc2)c(Cl)c1 | inactive |
| O=C(O)c1cc(Oc2ccc(C(F)(F)F)cc2Cl)ccc1[N+](=O)[O-] | inactive |
| Cc1ccc(N=C=O)cc1N=C=O | inactive |
| CN1C(=O)CCS(=O)(=O)C1c1ccc(Cl)cc1 (stereo unspecified) | inactive |
| O=S(=O)(O)OOS(=O)(=O)O | inactive |
| Cl[C@H]1OCCO[C@@H]1Cl | inactive |
| Cl/C=C/Cl | inactive |
| COc1nc(NC(C)C)nc(NC(C)C)n1 | inactive |
| O=C(O)C(Br)Br | inactive |
| O=C(O)Cc1ccccc1 | inactive |
| CCSC(=O)N1CCCCCC1 | inactive |
| N#Cc1ccccn1 | inactive |

| Structure (SMILES) | Potency |
| --- | --- |
| O=[N+]([O-])c1cc([As](=O)(O)O)ccc1O | inactive |
| CN(C)NC(=O)CCC(=O)O | inactive |
| O=[N+]([O-])c1ccc(Cl)c(Cl)c1 | inactive |
| CC(C)(C)C(=O)CCl | inactive |
| CCCOC(=O)c1ccccc1C(=O)OCCC | inactive |
| Nc1ncc([N+](=O)[O-])s1 | inactive |
| Cc1ccc(O)c(C)c1 | inactive |
| O=[N+]([O-])c1ccc(Cl)cc1 | inactive |
| CCOc1ccc(N)cc1 | inactive |
| CNC(=O)O/N=C/C(C)(C)S(C)=O (stereo unspecified) | 2.87 µM (active) and 2.51 µM (active) |
| CNC(=O)O/N=C(\SC)C(=O)N(C)C | 12.3 µM (active) and 20 µM (active) |
| Cc1cc(O)ccc1Cl | inactive |
| c1ccc2c(c1)CCCC2 | inactive |
| CCOP(=S)(OCC)Oc1cc(C)nc(C(C)C)n1 | inactive and 8.71 µM (active) |
| COC(C)(C)CCCC(C)C/C=C/C(C)=C/C(=O)OC(C)C (stereo unspecified) | inactive |

Biological target: Cytochrome P450 2D6 (Homo sapiens) (UniProt P10635)
Sequence (P10635 whole entry, looked up): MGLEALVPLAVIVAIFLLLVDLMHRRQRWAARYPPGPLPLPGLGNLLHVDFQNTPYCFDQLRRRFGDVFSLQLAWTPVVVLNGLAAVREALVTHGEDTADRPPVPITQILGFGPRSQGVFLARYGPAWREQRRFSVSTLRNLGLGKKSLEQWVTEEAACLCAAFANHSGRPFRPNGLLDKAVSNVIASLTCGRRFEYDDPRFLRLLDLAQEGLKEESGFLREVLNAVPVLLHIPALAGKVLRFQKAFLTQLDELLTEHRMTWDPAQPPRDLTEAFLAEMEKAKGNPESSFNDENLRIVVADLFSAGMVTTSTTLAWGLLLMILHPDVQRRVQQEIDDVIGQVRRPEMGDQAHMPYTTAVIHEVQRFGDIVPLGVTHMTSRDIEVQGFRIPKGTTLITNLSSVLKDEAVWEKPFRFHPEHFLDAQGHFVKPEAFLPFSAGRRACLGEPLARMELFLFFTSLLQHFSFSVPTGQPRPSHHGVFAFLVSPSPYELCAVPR
Test: Cytochrome P450 Family 2 Subfamily D Member 6 (CYP2D6) small molecule antagonists: luciferase reporter qHTS assay (AID 1671196); further: nearly all actives have a fitted effect of over 50% in size
Settings: P450-Glo CYP2D6 enzyme assay, luciferin luminescence, 1 h; series mostly up to 115 µM
Procedure, shortened: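 Test chemicals meet CYP2D6 plus proluciferin substrate (10 min, RT); NADPH regenerating solution then drives turnover for 1 h. Detection reagent halts the reaction; luminescence measured after 20 min.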

| Structure (SMILES) | Potency |
| --- | --- |
| CC(C)CCCCCCOC(=O)c1ccccc1C(=O)OCCCCCCC(C)C | inactive |
| O=C(O)C1C(C(=O)O)C2(Cl)C(Cl)=C(Cl)C1(Cl)C2(Cl)Cl (stereo unspecified) | inactive |
| Nc1cccc(Cl)c1 | inactive |
| COP(=S)(OC)SCN1C(=O)c2ccccc2C1=O | 35.8 µM (active) and 35.6 µM (active) and 15.5 µM (active) |
| Clc1cnc(Oc2ccc(Oc3ncc(Cl)cc3Cl)cc2)c(Cl)c1 | inactive |
| O=C(O)c1cc(Oc2ccc(C(F)(F)F)cc2Cl)ccc1[N+](=O)[O-] | inactive |
| Cc1ccc(N=C=O)cc1N=C=O | 40.9 µM (active) and 11.2 µM (active) and inactive |
| CN1C(=O)CCS(=O)(=O)C1c1ccc(Cl)cc1 (stereo unspecified) | inactive |
| O=S(=O)(O)OOS(=O)(=O)O | inactive |
| Cl[C@H]1OCCO[C@@H]1Cl | 19.6 µM (active) |
| Cl/C=C/Cl | inactive |
| COc1nc(NC(C)C)nc(NC(C)C)n1 | inactive |
| O=C(O)C(Br)Br | inactive |
| O=C(O)Cc1ccccc1 | 40 µM (active) and 12.3 µM (active) |
| CCSC(=O)N1CCCCCC1 | 30.8 µM (active) and inactive |
| N#Cc1ccccn1 | inactive |

| Structure (SMILES) | Potency |
| --- | --- |
| O=[N+]([O-])c1cc([As](=O)(O)O)ccc1O | inactive |
| CN(C)NC(=O)CCC(=O)O | inactive |
| O=[N+]([O-])c1ccc(Cl)c(Cl)c1 | inactive |
| CC(C)(C)C(=O)CCl | inactive |
| CCCOC(=O)c1ccccc1C(=O)OCCC | inactive |
| Nc1ncc([N+](=O)[O-])s1 | inactive |
| Cc1ccc(O)c(C)c1 | inactive |
| O=[N+]([O-])c1ccc(Cl)cc1 | inactive |
| CCOc1ccc(N)cc1 | 31.8 µM (active) and 39.9 µM (active) |
| CNC(=O)O/N=C/C(C)(C)S(C)=O (stereo unspecified) | inactive |
| CNC(=O)O/N=C(\SC)C(=O)N(C)C | 30.9 µM (active) and 28.2 µM (active) |
| Cc1cc(O)ccc1Cl | inactive |
| c1ccc2c(c1)CCCC2 | 7.25 µM (active) and inactive |
| CCOP(=S)(OCC)Oc1cc(C)nc(C(C)C)n1 | inactive |
| COC(C)(C)CCCC(C)C/C=C/C(C)=C/C(=O)OC(C)C (stereo unspecified) | inactive |

Biological target: Cytochrome P450 2C19 (Homo sapiens) (UniProt P33261)
Sequence (P33261 whole entry, looked up): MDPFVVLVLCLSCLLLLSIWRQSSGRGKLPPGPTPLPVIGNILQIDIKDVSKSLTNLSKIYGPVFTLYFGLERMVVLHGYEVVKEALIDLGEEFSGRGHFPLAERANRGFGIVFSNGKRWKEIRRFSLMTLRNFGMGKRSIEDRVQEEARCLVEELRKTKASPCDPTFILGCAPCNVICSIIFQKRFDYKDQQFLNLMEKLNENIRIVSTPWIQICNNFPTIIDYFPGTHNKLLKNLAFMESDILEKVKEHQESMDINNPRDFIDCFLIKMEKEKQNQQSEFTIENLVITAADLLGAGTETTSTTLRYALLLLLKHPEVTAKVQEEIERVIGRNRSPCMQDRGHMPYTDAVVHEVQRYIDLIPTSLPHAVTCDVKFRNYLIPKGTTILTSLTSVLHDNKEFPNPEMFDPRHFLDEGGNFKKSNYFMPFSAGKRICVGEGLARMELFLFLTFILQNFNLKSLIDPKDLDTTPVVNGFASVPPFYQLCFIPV
Test: Cytochrome P450 Family 2 Subfamily C Member 19 (CYP2C19) small molecule antagonists: luciferase reporter qHTS assay (AID 1671197); further: nearly all actives have a fitted effect of over 65% in size
Settings: P450-Glo CYP2C19 enzyme, luciferin luminescence, 1 h; series mostly up to 115 µM
Procedure, shortened: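 P450-Glo CYP2C19 system: enzyme-substrate mix with compound 10 min at room temperature, then NADPH regeneration solution, 1 h at 37C. Proluciferin-to-luciferin conversion detected by luminescence after 20 min with detection reagent; ketoconazole as positive control.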

| Structure (SMILES) | Potency |
| --- | --- |
| CC(C)CCCCCCOC(=O)c1ccccc1C(=O)OCCCCCCC(C)C | 71 µM (active) |
| Cc1ccc(N=C=O)cc1N=C=O | 36.5 µM (active) and 10 µM (active) and inactive |
| CN1C(=O)CCS(=O)(=O)C1c1ccc(Cl)cc1 (stereo unspecified) | 28.3 µM (active) |
| O=C(O)C(Br)Br | inactive |
| O=C(O)Cc1ccccc1 | inactive |
| O=[N+]([O-])c1ccc(Cl)c(Cl)c1 | 71.1 µM (active) and inactive |
| CCCOC(=O)c1ccccc1C(=O)OCCC | 8.09 µM (active) and 8.94 µM (active) |
| Cc1ccc(O)c(C)c1 | inactive |
| CCOc1ccc(N)cc1 | 40 µM (active) and inactive |

— PubChem BioAssay (Tox21)
